The text below walks through data of PubChem BioAssay.

Each structure is given as a SMILES string. Values joined by “and” are separate entries in the source; they are usually repeats but may differ in a detail not shown here. Equal entries are not always repeated. Results filed as inconclusive are left out. Active and inactive are the calls of the source.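 How the source made its calls, unless noted: active means thallium flux through the channel raised or lowered by more than 3 SD from vehicle-only wells, actives on both sides; inactive means the rest.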

In assay [1] the target is 6-phosphogluconate dehydrogenase, decarboxylating (Homo sapiens) (UniProt P52209). The assay can be described thus: inhibition of human phosphogluconate dehydrogenase – biochemical, recombinant enzyme, NADPH absorbance, primary screen (AID 1159550;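 active means at least 20% inhibition of 6-phosphogluconate dehydrogenase activity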). To be noted: recombinant 6PGD, NADPH absorbance 341 nm; at 10 µM; stronger effect = higher value.
A short description of assay [2]: EMT-state selective cytotoxicity in co-culture – imaging, PC-3E GFP, TEM4-18 mCherry, primary screen (AID 1345086;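 active means compounds killing one labelled cell type while sparing the other, by normalised counts and ratio limits, not self-fluorescent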;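 further: cells exposed to compound for 72 h before imaging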;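 on red/green cell ratio (normalised): normalised mesenchymal count divided by normalised epithelial count so high means epithelial killing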). The note with it: PC-3E GFP / TEM4-18 mCherry co-culture, imaging cell counts, at 1 µM.
Assay [3] deals with ATP-dependent translocase ABCB1 (Homo sapiens) (UniProt P08183). The assay can be described thus: P-glycoprotein substrate transport blockade – cell-based (AID 377; in the data active means fluorescence slope change above about 50%). To be noted: MDR1-expressing cells, fluorescent substrate accumulation slope; stronger effect = higher value; concentration not given here.
Assay [4] is described as follows: compounds altering viability of human ES cells (AID 493140; call rule not given here;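 further: cells exposed to compounds for four days before counting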). The note with it: human embryonic stem cell survival screen; stronger effect = higher value.
Assay [5] in a line: signal quenchers or enhancers, Cy5 substrate/SSB – biochemical, NIH Clinical Collection, E. coli SSB, artefact control for HCV NS3 helicase inhibitor project (AID 743268; call rule not given here). To be noted: Cy5-oligo bound E. coli SSB, fluorescence interference.
Assay [6] concerns Hepatitis C virus NS3 helicase. The assay can be described thus: blockers of NS3h binding to DNA – biochemical, fluorescence polarization, NIH Clinical Collection, primary screen (AID 743270; call rule not given here). The note with it: NS3 helicase binding to Cy5-dT15 DNA, stronger effect = higher value, concentration not given here. On the technique in general: Polarisation of emitted light reports the rotation of a fluorescent probe.

The target in assay [7] is Single-stranded DNA-binding protein (Escherichia coli (strain K12)) (UniProt P0AGE0). Briefly: SSB-ssDNA binding inhibitors – biochemical, fluorescence polarization, NIH Clinical Collection, counter-screen for HCV NS3 helicase inhibitor project (AID 743271; in the data active means inhibition above about 28%). To be noted: E. coli SSB-DNA binding, stronger effect = higher value, concentration not given here.
Assay [8] is described as follows: compounds distorting NS3 helicase fluorescence signal – biochemical, NIH Clinical Collection, artefact control for HCV NS3 helicase inhibitor project (AID 743272; call rule not given here;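 further: HCV NS3 helicase with a Cy5 labelled single stranded DNA probe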). The note with it: fluorescence interference counterscreen, HCV NS3 helicase assay; stronger effect = lower value.
The test system of assay [9] is Aerobactin synthetase IucA (Klebsiella pneumoniae). The assay can be described thus: inhibition of K. pneumoniae IucA enzyme – biochemical, Tocris library, absorbance (AID 1345561; call rule not given here;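 further: 100% = enzyme without compound and 0% = no enzyme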). To be noted: purified IucA enzyme assay, absorbance (OD) read-out; stronger effect = lower value;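 tested at 8 µM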.
Assay [10] deals with Aerobactin synthetase IucA (Klebsiella pneumoniae, hypervirulent). Briefly: biochemical IucA inhibition screen of LOPAC library by absorbance (AID 1346212; call rule not given here;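 further: 100% = no compound wells and 0% = no enzyme wells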). The note with it: IucA enzyme assay, absorbance (OD) readout; stronger effect = lower value;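 tested at 8 µM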.
Assay [11] can be described thus: MELAS cybrid and Rieske KO viability enhancers – cell-based, MELAS cybrids, Rieske KO mouse fibroblasts, CellTiter-Glo, primary screen (AID 1508586;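 active means mean z-score across replicates of 1.96 or higher in either the MELAS or the Rieske mutant cell line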;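 further: z relative to plate mean and SD of compound and empty wells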). The note with it: low glucose. On the technique in general: Cellular ATP, detected with luciferase, serves as a proxy for viable cell number.
Assay [12] concerns the target NAD(+) hydrolase SARM1 (Homo sapiens) (UniProt Q6SZW1). The assay can be described thus: blocking NAD cleavage by SARM1 SAM-TIR – cell lysate, NAD-Glo luminescence (AID 1508614;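 active means compound whose remaining NAD level is above about 45 nM, limit read from the data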). The note with it: SAM-TIR HEK293T lysate NADase, at 1 µM, stronger effect = higher value.
Assay [13] deals with Mitogen-activated protein kinase 7 (Homo sapiens) (UniProt Q13164). The assay can be described thus: Gal4-ERK5 driven luciferase induction – cell-based, HTS, primary screen (AID 1508626;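 active means luciferase signal above three times the same-plate solvent-only control wells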;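 further: luciferase driven by Gal4-ERK5 fusion binding five Gal4 sites before minimal TATA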). To be noted: HeLa Gal4-ERK5 transactivation, 18 h, at 5 µM, stronger effect = higher value.
A short description of assay [14]: galactose survival enhancers in mitochondrial complex I cybrids – cell-based, galactose medium, ATP luminescence, primary screen (AID 1645843;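 active means z-score of at least 1.8 in each of two replicates, scored against plate mean and spread of sample wells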;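 further: positive z means more ATP and so rescue of galactose-driven cybrid death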). To be noted: complex I mutant cybrid cells, 72 h, stronger effect = higher value.
The next assay concerns F380Y. The assay can be described thus: BK channel mutant inhibitors and activators – cell-based, U2OS BacMam, thallium flux, beta subunits, selectivity assay, profiling panel (AID 1259406).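 Further: initial slope of Thallos dye fluorescence rise after thallium is added; log ratio against the mean of 0.3% DMSO vehicle wells on the same plate.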 To be noted: U2OS BacMam BK variants, at 30 µM.
The subject of the next assay is F380Y/beta1. The assay is described as above. The note with it: U2OS BacMam BK variants, at 30 µM.
In another assay the test system is F380Y/beta2Delta. Described as above. To be noted: U2OS BacMam BK variants, at 30 µM.
Another assay concerns F380Y/beta4. The description is as above. To be noted: U2OS BacMam BK variants, at 30 µM.
The target of assay [15] is Calcium-activated potassium channel subunit alpha-1 (Homo sapiens) + Leucine-rich repeat-containing protein 26 (Homo sapiens) (UniProt Q12791+Q2I0M4). The assay is described as above. To be noted: U2OS BacMam BK variants, F380Y/Slo1WT/gamma1, at 30 µM.
In another assay the test system is R275C. The assay is described as above. To be noted: U2OS BacMam BK variants, at 30 µM.
For another assay, the system named is R275C/beta1. Described as above. The note with it: U2OS BacMam BK variants, at 30 µM.
The next assay concerns R275C/beta2Delta. The assay is described as above. To be noted: U2OS BacMam BK variants, at 30 µM.
A further assay relates to R275C/beta4. The assay is described as above. To be noted: U2OS BacMam BK variants, at 30 µM.
For the next assay, the system named is R275C/Slo1WT/beta2. Described as above. The note with it: U2OS BacMam BK variants, at 30 µM.
For assay [16], the target named is Huntingtin (Homo sapiens) (UniProt P42858). The assay can be described thus: mutant huntingtin aggregation blockers – QA1, dose response (AID 1584). To be noted: in vitro mutant huntingtin aggregation assay; confirmation test; at 10 µM; stronger effect = lower value.
The nature of assay [17]: chitosan synthesis blockers in C. neoformans – flow cytometry, Cibacron Brilliant Red staining (AID 1347148; call rule not given here;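 further: compound exposure lasted three days at 37 degrees C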). The note with it: Cryptococcus neoformans chitosan, stronger effect = lower value; at 10 µM unless noted. (In general: In flow cytometry, cells or beads pass a laser one at a time.)
Assay [18] can be described thus: viability loss in pontine glioma line – cell-based, SU-DIPG-XVII, MIPE5.0, CellTiter-Glo, qHTS, dose response (AID 1347060; cut-off not given, nearly all actives have AC50 up to about 26 µM;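 further: cells exposed to compound for 48 hours before viability readout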). To be noted: CellTiter-Glo ATP luminescence.

6-phosphogluconate dehydrogenase, decarboxylating (Homo sapiens), sequence (P52209 whole entry, looked up): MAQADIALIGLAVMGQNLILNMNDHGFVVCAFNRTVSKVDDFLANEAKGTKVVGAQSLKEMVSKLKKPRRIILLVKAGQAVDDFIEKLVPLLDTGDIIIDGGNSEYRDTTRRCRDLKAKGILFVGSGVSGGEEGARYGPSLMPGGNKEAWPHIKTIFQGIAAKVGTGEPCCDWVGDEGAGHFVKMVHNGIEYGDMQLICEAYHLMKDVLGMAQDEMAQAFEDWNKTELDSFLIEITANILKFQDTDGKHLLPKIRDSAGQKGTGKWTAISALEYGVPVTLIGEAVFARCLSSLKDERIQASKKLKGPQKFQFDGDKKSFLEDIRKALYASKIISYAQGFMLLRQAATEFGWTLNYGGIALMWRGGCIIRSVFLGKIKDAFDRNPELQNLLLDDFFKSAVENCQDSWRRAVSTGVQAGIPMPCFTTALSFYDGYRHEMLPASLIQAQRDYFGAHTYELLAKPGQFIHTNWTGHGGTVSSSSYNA
Calcium-activated potassium channel subunit alpha-1 (Homo sapiens) + Leucine-rich repeat-containing protein 26 (Homo sapiens), sequence (Q2I0M4 whole entry, looked up, one chain of several): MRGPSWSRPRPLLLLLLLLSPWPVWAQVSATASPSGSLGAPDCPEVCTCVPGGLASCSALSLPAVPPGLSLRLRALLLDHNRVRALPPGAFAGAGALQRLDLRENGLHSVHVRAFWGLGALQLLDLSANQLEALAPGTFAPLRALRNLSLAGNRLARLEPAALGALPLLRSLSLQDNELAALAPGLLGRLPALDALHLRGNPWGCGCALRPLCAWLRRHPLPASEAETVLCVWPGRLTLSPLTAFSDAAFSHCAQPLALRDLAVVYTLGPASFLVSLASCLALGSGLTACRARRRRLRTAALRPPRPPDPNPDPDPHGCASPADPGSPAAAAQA
Huntingtin (Homo sapiens), sequence (P42858 whole entry, looked up): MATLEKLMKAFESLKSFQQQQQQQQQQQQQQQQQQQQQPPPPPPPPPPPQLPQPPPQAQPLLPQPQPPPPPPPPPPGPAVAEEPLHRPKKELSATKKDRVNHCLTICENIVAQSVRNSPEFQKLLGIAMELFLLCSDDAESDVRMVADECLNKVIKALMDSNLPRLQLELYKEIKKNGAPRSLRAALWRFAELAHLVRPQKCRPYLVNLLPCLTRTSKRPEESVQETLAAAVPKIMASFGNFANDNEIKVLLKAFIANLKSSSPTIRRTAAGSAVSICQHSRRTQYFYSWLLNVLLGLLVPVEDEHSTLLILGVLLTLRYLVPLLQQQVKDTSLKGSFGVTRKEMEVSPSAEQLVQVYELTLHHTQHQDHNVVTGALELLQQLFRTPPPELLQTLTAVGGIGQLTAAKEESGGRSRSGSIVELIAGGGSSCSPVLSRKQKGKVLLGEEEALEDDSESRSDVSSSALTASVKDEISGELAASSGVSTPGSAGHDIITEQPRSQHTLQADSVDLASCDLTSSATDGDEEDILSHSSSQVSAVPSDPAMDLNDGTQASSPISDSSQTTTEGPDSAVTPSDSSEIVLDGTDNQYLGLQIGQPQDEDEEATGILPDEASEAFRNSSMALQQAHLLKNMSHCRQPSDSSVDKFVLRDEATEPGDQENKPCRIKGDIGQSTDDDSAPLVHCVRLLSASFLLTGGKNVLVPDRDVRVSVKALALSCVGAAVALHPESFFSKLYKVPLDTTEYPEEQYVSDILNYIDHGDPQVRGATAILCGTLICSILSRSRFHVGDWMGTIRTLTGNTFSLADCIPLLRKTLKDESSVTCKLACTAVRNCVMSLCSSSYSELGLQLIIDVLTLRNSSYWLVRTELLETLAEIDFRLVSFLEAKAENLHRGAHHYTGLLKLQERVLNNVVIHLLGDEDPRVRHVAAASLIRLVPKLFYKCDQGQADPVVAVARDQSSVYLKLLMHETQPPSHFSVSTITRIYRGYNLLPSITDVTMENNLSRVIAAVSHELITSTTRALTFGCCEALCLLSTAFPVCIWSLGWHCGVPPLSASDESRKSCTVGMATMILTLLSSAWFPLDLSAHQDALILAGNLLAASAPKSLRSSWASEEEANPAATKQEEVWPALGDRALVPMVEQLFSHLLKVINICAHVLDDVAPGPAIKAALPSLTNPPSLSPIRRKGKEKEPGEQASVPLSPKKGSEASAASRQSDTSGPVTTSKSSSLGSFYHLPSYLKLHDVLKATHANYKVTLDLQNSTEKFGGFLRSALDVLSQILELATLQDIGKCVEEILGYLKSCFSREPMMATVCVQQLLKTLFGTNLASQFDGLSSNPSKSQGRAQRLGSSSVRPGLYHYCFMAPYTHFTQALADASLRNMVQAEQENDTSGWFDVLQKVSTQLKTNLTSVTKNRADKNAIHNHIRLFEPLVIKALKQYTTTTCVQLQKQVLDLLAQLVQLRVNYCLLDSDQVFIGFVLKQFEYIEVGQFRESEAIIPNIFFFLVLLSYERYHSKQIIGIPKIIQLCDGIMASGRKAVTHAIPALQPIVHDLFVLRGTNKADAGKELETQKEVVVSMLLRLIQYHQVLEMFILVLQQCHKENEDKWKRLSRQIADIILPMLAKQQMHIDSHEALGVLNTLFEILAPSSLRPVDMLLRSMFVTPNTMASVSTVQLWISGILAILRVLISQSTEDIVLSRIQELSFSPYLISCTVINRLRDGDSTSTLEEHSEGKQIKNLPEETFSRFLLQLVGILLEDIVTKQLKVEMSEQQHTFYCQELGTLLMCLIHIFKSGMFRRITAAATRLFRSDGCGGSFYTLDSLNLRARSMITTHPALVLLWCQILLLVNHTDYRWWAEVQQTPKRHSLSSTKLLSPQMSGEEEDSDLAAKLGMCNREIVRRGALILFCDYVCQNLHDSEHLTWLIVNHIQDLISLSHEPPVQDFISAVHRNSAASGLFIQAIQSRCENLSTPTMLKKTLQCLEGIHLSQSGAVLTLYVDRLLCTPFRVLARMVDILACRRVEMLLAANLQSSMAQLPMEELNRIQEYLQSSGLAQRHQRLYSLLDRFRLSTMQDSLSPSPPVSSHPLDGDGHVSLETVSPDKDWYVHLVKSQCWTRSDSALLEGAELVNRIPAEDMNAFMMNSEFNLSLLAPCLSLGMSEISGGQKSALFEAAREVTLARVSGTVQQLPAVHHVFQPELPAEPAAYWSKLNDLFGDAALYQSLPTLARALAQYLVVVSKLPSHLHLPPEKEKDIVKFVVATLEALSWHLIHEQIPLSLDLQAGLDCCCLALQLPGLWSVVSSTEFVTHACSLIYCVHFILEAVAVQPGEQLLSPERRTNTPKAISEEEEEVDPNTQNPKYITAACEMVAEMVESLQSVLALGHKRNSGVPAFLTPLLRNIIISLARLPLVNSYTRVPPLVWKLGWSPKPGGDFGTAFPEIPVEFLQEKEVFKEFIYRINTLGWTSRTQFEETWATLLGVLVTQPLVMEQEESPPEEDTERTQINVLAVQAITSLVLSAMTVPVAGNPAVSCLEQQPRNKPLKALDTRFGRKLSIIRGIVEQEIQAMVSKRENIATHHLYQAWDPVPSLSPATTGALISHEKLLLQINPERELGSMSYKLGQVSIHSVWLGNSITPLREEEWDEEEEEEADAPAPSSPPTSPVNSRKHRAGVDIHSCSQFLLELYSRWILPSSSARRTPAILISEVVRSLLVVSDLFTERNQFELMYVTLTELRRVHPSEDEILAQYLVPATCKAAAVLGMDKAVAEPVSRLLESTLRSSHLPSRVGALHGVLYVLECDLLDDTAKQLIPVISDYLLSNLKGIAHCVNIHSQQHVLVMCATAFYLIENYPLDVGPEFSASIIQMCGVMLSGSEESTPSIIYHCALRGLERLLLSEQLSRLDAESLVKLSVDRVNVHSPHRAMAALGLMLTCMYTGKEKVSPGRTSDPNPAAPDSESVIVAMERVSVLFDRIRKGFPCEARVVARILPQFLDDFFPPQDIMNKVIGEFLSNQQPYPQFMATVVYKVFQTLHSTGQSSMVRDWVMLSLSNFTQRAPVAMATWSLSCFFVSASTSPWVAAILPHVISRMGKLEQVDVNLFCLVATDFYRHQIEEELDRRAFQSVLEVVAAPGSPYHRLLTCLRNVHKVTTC
NAD(+) hydrolase SARM1 (Homo sapiens), sequence (Q6SZW1 whole entry, looked up, the tested form may be a part): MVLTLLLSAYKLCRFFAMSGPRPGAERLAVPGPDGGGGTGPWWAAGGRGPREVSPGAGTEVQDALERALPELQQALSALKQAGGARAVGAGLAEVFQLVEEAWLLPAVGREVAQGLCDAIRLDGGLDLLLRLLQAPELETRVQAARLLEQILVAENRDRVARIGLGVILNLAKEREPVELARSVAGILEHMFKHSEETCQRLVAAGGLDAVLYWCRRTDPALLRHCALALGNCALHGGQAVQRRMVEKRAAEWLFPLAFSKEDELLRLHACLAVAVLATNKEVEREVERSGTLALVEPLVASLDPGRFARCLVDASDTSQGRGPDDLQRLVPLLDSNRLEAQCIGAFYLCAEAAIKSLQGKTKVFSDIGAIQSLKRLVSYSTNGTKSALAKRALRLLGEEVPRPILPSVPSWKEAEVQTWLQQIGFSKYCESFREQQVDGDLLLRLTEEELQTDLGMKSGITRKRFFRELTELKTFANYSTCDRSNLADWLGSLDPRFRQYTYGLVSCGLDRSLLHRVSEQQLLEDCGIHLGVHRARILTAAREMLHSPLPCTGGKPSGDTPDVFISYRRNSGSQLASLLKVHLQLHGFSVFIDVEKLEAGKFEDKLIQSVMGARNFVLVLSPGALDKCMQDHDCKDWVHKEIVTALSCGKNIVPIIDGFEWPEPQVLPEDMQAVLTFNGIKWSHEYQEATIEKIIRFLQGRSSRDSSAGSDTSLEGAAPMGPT

As for `COc1cc2c(cc1OC)-c1c(oc3c4c(ccc3c1=O)OC(C(C)C)C4)CO2` (stereo unspecified), the inhibition in [1] is -6.79% (inactive). For the same compound, the red/green cell ratio (normalised) in [2] (actives lie on both sides, counts scaled to control wells, 1 = unselective) was 0.93 (inactive). Besides, the normalised cell number in [2] (measured here: epithelial PC-3E GFP cell survival) is 0.99; in [2] (measured here: mesenchymal TEM4-18 mCherry cell survival), 0.92.
`C=CCN1CC[C@]23c4c5ccc(O)c4O[C@H]2C(=O)CC[C@@]3(O)[C@H]1C5`: the fluorescence slope change in assay [3] was 64.1% (active). Moreover, in [4], the survival is 31.3 (inactive). Besides, the fluorescence ratio is 0.104 (active) in assay [5] and 1.04 (inactive) in assay [8]. Also, the inhibition was -4.09% (inactive) in [6], -4.29% (inactive) in assay [7] and -2.77% (inactive) in [1]. Also, the values for the remaining activity in assay [9] and in assay [10] were 101% (inactive) and 107% (inactive), respectively. Besides, the z-score in [11] (MELAS cybrid survival, CellTiter-Glo 48 h, stronger effect = higher value) is 0.056 (inactive) and 0.0574 (inactive); in [11] (Rieske KO mouse fibroblast survival, CellTiter-Glo 72 h), -0.112 and -0.417; in assay [14], 0.98 (inactive) and -0.48 (inactive) and 0.575 (inactive). In addition, in [12], the remaining NAD is 10 nM (inactive). Moreover, in assay [13], the luciferase signal is 32 AU (inactive). Further, the log fold change Tl+ flux is -0.039 (inactive) with F380Y; 0.0814 (inactive) with F380Y/beta1; 0.0141 (inactive) with F380Y/beta2Delta; 0.0525 (inactive) in the assay with F380Y/beta4; -0.00699 (inactive) in assay [15]; 0.034 (inactive) in the assay with R275C. Further, the log fold change Tl+ flux is 0.000161 (inactive) in the assay on R275C/beta1, 0.0302 (inactive) in the assay with R275C/beta2Delta, 0.00421 (inactive) with R275C/beta4 and 0.0157 (inactive) in the assay with R275C/Slo1WT/beta2.
As for `O=C1C=CC(=O)c2c(O)cccc21`, the aggregation ratio in assay [16] amounted to 0.312. For the same compound, the fold fluorescence in assay [17] is 2.01 [at 287.1 µM] (active).
Regarding `COc1cc([C@@H]2c3cc4c(cc3[C@@H](O)C3COC(=O)C32)OCO4)cc(OC)c1O` (stereo partly specified), in assay [18], the AC50 is 263 nM (active).

Usually inhibition stands for the drop in the measured response relative to a control, in per cent. As usually defined, the remaining activity is the signal under treatment as a percentage of the control signal. In general, AC50 refers to the concentration at which the activity in the assay is half-maximal.
